Laboratory results published in the supplement of paper PMC10849652.
About 7,900 targets were measured; listed, in parts, are those with a hit and a random draw of the rest. About 0.6% of all pairs of compound and target were hits. Unmarked numbers belong to inactive results.

How the values were obtained:
Experiment in all cases: log2 fold change, soluble protein after heating vs DMSO (PISA); higher = thermal stabilisation; K562 cells, 10 uM, 30 min; active = over 0.2 and 3.5 SD of the protein, either way, in both replicates (recomputed)
[1] = compound: NC(=O)Nc1cc(-c2cccc(F)c2)sc1C(=O)N[C@H]1CCCNC1
Outline: (§1)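 Soluble protein was defined as the supernatant after 21,000xg for 90 min. It came from K562 cells at 2×10^6 cells/mL given 10 μM compound for 30 min, heated in aliquots for 3 min across 48°C-58°C, pooled, and extracted in PBS with 0.5% NP-40 at 4°C, and was quantified by TMTpro 16plex LC-MS/MS with equalised channel sums. Thermal stability against control samples, from duplicates, is reported as log2 fold change.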

[2] = compound: NC(=O)c1cnc(N[C@@H]2CCCC[C@@H]2N)nc1Nc1cccc(-n2nccn2)c1
Outline: as §1

[3] = compound: NC1(c2ccc(-c3nc4ccn5c(=O)[nH]nc5c4cc3-c3ccccc3)cc2)CCC1
Outline: as §1

[4] = compound: NCC(=O)Nc1ccc(-n2nc(C(F)(F)F)cc2-c2ccc3c(ccc4ccccc43)c2)cc1
Outline: as §1

[5] = compound: Nc1ccccc1NC(=O)c1ccc(CNC(=O)OCc2cccnc2)cc1 [entinostat]
Outline: as §1

[6] = compound: O=C(CCCCCCC(=O)Nc1ccccc1)NO [vorinostat]
Outline: as §1

[7] = compound: O=C(CCCCCCNC(=O)c1cnc(N(c2ccccc2)c2ccccc2Cl)nc1)NO [citarinostat]
Outline: as §1

[8] = compound: O=C(O)c1ccc2c(c1)nc(Nc1cccc(Cl)c1)c1ccncc12 [silmitasertib]
Outline: as §1

[9] = compound: O=C1NC(=O)C(c2cnc3ccccn23)=C1c1cn2c3c(cc(F)cc13)CN(C(=O)N1CCCCC1)CC2
Outline: as §1

[10] = compound: c1cc(OCCN2CCCCC2)cc(-c2n[nH]c3ccc(-c4nnc[nH]4)cc23)c1
Outline: as §1

UniProt Q9UPN6, sequence (Q9UPN6 whole entry, looked up): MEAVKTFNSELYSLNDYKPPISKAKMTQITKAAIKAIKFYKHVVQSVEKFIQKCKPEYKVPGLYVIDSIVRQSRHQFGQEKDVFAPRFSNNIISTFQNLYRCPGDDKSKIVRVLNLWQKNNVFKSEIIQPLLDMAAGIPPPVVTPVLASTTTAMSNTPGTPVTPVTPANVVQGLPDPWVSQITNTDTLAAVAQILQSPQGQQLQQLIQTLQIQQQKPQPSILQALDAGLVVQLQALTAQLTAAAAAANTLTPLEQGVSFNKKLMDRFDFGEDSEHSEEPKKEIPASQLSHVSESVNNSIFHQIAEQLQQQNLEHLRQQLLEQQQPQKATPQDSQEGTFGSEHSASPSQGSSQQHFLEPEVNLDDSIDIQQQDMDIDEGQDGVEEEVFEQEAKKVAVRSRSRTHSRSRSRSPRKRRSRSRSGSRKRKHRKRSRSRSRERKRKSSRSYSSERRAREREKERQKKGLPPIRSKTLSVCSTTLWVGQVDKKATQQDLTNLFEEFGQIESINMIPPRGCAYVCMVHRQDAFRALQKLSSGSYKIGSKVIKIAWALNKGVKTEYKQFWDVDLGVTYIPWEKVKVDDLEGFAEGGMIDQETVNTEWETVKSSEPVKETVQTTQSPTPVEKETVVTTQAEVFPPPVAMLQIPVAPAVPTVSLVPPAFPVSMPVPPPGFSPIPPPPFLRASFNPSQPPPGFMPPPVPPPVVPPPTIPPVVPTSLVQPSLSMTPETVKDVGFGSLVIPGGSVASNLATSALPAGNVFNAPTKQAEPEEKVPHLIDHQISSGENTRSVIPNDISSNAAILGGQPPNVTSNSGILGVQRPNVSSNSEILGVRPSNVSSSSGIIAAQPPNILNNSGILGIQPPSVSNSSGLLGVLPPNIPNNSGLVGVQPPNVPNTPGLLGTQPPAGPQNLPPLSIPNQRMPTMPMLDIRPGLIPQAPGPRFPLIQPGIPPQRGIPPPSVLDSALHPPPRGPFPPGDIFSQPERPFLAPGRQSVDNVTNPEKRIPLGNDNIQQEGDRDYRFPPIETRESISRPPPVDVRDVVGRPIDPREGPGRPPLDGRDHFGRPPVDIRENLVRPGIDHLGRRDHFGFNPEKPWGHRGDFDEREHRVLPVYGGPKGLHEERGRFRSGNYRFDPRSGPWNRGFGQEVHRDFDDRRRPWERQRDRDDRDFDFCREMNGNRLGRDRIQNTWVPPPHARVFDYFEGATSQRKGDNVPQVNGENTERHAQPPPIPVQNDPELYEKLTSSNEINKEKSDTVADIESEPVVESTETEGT
UniProt Q96DX4, sequence (Q96DX4 whole entry, looked up): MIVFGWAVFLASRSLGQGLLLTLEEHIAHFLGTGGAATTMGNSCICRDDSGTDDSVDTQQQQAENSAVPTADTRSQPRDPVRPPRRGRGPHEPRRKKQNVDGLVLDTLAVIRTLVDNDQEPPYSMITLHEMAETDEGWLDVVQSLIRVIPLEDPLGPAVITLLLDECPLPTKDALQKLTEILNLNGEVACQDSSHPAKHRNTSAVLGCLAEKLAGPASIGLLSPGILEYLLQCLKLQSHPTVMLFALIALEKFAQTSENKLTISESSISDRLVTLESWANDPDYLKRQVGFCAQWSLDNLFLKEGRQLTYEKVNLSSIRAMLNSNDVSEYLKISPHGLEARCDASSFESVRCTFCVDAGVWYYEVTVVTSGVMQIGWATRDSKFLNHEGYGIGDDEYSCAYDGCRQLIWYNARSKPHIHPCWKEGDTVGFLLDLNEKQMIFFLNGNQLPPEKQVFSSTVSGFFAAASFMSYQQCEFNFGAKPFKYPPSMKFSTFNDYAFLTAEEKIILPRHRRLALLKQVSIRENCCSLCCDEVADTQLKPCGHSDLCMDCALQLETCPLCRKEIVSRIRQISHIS
UniProt Q9NQG5, sequence (Q9NQG5 whole entry, looked up): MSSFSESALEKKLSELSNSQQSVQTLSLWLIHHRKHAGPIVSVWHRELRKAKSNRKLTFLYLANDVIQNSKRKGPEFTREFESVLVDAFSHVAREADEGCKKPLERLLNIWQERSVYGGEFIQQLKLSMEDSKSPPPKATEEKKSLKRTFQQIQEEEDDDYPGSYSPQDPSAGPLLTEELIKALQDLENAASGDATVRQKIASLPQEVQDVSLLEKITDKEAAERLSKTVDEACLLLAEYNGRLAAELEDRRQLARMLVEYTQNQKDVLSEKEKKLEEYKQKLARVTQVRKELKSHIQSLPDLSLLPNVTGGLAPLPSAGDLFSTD
UniProt P27694, sequence (P27694 whole entry, looked up): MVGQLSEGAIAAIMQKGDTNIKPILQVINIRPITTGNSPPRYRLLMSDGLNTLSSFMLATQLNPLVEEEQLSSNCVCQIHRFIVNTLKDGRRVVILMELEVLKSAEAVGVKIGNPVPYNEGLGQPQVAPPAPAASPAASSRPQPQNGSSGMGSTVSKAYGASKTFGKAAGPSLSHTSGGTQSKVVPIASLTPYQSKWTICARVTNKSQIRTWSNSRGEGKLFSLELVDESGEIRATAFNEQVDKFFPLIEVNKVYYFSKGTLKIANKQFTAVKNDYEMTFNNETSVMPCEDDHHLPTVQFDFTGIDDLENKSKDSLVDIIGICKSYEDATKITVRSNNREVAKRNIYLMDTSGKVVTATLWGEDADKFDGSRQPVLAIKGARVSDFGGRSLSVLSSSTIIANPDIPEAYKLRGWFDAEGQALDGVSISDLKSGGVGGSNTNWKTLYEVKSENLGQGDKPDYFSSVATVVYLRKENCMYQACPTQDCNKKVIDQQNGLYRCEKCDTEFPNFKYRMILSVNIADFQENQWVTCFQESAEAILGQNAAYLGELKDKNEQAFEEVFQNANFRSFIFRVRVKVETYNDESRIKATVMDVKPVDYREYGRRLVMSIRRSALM
UniProt Q9BY42, sequence (Q9BY42 whole entry, looked up): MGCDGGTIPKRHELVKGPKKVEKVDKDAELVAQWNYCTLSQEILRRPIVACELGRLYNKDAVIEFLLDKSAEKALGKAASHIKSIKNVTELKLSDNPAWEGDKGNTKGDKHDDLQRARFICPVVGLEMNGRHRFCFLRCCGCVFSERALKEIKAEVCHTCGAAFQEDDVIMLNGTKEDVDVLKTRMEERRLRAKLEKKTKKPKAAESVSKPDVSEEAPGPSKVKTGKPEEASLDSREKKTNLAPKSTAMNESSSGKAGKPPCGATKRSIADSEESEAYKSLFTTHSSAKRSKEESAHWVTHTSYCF
UniProt Q8NEM2, sequence (Q8NEM2 whole entry, looked up): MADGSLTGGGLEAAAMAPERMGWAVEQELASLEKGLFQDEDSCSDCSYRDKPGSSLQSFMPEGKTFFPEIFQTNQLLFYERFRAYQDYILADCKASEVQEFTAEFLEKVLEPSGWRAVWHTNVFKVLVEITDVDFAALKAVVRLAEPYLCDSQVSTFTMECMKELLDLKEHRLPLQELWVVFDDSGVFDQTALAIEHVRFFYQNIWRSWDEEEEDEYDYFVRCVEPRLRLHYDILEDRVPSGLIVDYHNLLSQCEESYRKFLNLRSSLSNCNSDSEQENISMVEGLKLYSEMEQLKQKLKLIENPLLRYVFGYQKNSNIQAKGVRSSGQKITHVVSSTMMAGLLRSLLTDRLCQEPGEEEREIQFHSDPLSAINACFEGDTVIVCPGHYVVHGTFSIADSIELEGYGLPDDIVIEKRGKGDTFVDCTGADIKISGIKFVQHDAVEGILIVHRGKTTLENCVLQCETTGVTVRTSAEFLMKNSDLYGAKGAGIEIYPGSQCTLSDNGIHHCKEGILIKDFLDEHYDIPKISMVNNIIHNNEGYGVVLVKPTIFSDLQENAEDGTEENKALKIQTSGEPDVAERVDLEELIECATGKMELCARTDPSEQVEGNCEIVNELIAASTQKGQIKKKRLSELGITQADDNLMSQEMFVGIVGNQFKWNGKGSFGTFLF
UniProt Q9NW64, sequence (Q9NW64 whole entry, looked up): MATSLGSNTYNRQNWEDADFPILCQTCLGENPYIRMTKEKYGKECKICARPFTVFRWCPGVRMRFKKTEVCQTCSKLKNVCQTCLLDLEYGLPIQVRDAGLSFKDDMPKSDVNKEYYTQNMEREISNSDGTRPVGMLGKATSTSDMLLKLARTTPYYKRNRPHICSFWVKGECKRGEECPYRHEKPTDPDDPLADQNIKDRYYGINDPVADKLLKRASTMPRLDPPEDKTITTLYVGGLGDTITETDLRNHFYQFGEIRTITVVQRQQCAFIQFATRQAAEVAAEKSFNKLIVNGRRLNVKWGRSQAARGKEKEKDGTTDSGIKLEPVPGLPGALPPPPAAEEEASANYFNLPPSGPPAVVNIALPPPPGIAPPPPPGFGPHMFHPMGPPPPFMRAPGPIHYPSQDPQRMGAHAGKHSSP
UniProt P61586, sequence (P61586 whole entry, looked up): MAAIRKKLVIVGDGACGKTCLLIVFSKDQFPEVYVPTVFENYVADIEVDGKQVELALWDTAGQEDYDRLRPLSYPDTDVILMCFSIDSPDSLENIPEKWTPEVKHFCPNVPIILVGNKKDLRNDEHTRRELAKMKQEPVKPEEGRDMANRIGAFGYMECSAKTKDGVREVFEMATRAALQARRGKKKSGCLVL
UniProt Q9NPQ8, sequence (Q9NPQ8 whole entry, looked up): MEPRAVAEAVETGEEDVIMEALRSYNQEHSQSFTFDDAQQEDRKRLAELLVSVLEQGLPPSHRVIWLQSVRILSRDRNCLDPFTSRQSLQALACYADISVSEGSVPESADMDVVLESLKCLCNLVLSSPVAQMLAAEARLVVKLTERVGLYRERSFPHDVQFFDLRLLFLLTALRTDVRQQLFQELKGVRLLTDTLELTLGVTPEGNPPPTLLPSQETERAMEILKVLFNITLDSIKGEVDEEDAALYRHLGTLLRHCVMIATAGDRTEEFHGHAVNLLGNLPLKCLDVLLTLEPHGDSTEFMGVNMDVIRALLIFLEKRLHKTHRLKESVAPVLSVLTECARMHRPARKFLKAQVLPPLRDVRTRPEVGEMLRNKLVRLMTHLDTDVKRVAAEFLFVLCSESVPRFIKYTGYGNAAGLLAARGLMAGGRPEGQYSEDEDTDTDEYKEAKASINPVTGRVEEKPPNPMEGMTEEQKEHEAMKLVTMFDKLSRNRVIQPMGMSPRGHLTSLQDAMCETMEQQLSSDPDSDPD

| Target | log2 fold change [1] | log2 fold change [2] | log2 fold change [3] | log2 fold change [4] | log2 fold change [5] | log2 fold change [6] | log2 fold change [7] | log2 fold change [8] | log2 fold change [9] | log2 fold change [10] |
| --- | --- | --- | --- | --- | --- | --- | --- | --- | --- | --- |
| RPRD1B (UniProt Q9NQG5) | -0.058 | -0.03 | -0.087 | -0.081 | 0.051 | 0.049 | 0.029 | 0.031 | -0.346 (active) | -0.049 |
| SEC24A (UniProt O95486) | -0.015 | 0 | -0.108 | -0.016 | 0.016 | 0.078 | 0 | 0.02 | -0.092 | -0.013 |
| RTF2 (UniProt Q9BY42) | -0.134 | 0.012 | 0.124 | -0.081 | -0.023 | -0.062 | 0.133 | 0.133 | -0.189 | 0.028 |
| SEC23A (UniProt Q15436) | -0.004 | 0.064 | -0.066 | -0.015 | -0.035 | -0.02 | -0.044 | 0.011 | 0.024 | -0.097 |
| SDHAF2 (UniProt Q9NX18) | -0.005 | 0.156 | -0.089 | -0.007 | -0.04 | -0.156 | -0.026 | -0.007 | -0.101 | -0.015 |
| SEH1L isoform 1 (UniProt Q96EE3) | 0.007 | -0.027 | -0.014 | -0.004 | -0.04 | 0.022 | 0.064 | 0.076 | -0.027 | -0.065 |
| RPS12 (UniProt P25398) | 0.006 | 0.073 | 0.134 | 0.068 | -0.032 | -0.002 | 0.009 | -0.042 | 0.076 | -0.113 |
| RAB33B (UniProt Q9H082) | -0.032 | 0.014 | 0.037 | -0.019 | -0.035 | -0.021 | -0.016 | -0.014 | -0.048 | -0.032 |
| RSRC2 (UniProt Q7L4I2) | -0.05 | 0.111 | -0.001 | -0.019 | -0.01 | -0.029 | 0.038 | -0.13 | 0.023 | -0.034 |
| RSL1D1 (UniProt O76021) | -0.001 | 0.207 | 0.339 | 0.188 | -0.133 | -0.016 | -0.105 | 0.329 | 0.409 | -0.265 |
| RSPRY1 (UniProt Q96DX4) | -0.054 | 0.051 | -0.104 | 0.061 | -0.016 | -0.02 | -0.075 | 0.028 | -0.072 | -0.008 |
| RAD50 isoform 2 (UniProt Q92878) | -0.011 | -0.042 | -0.057 | -0.064 | 0.038 | -0.014 | 0.047 | -0.008 | -0.034 | 0.009 |
| RIOK2 (UniProt Q9BVS4) | -0.008 | 0.351 (active) | 0.04 | 0.027 | -0.041 | -0.044 | -0.067 | 0.018 | 0.086 | -0.071 |
| RUNX1 isoform 8 (UniProt Q01196) | -0.027 | 0.03 | -0.092 | 0.187 | -0.16 | 0.321 | -0.249 | 0.119 | 0.082 | 0.051 |
| RAB5C isoform 2 (UniProt P51148) | 0.092 | 0.041 | 0.017 | 0.051 | 0.007 | -0.001 | -0.004 | -0.009 | 0.049 | -0.028 |
| SCAF8 isoform 2 (UniProt Q9UPN6) | -0.062 | -0.028 | -0.086 | -0.044 | 0.053 | 0.166 | 0.058 | -0.003 | -0.098 | -0.093 |
| RPS25 (UniProt P62851) | -0.043 | 0.071 | 0.192 | 0.053 | -0.072 | 0.032 | -0.066 | -0.061 | 0.107 | -0.052 |
| RIC8A isoform 3 (UniProt Q9NPQ8) | -0.035 | -0.154 | -0.126 | -0.088 | 0.192 | 0.058 | 0.12 | -0.005 | 0.084 | -0.096 |
| RPS3A (UniProt P61247) | 0.01 | 0.084 | 0.164 | 0.035 | -0.04 | 0.041 | -0.071 | 0.017 | 0.088 | -0.131 |
| RHOA (UniProt P61586) | -0.01 | 0.036 | 0.204 | 0.123 | -0.019 | -0.16 | -0.047 | -0.136 | -0.057 | 0.104 |
| SDHC (UniProt Q99643) | -0.12 | 0.097 | -0.079 | 0.041 | -0.178 | -0.042 | 0.033 | 0.032 | 0 | -0.062 |
| RIPK1 (UniProt Q13546) | 0.037 | -0.06 | -0.092 | -0.009 | 0.088 | -0.014 | -0.006 | 0.025 | 0.205 | 0.047 |
| RBM22 (UniProt Q9NW64) | -0.027 | -0.004 | 0.032 | -0.049 | -0.008 | -0.009 | -0.038 | 0.119 | -0.063 | -0.043 |
| RPS5 (UniProt P46782) | 0.035 | 0.105 | 0.153 | 0.133 | -0.043 | 0 | -0.052 | -0.07 | 0.094 | -0.12 |
| RAB8B (UniProt Q92930) | 0.203 | 0.017 | -0.053 | 0.2 | 0.116 | 0.073 | 0.03 | -0.049 | -0.013 | 0.093 |
| RBIS (UniProt Q8N0T1) | -0.021 | -0.029 | 0.02 | 0.02 | 0.019 | 0.014 | 0.092 | -0.009 | -0.002 | -0.078 |
| RPTOR (UniProt Q8N122) | -0.026 | -0.139 | -0.243 (active) | -0.021 | 0.009 | 0.007 | 0.056 | 0.085 | -0.025 | -0.008 |
| SHCBP1 (UniProt Q8NEM2) | 0.01 | -0.017 | -0.107 | -0.08 | -0.063 | 0.039 | 0.136 | 0.025 | -0.087 | -0.091 |
| RNPEP (UniProt Q9H4A4) | -0.001 | -0.093 | -0.086 | -0.027 | 0.042 | 0.033 | 0.018 | 0.031 | -0.017 | -0.033 |
| RPA1 (UniProt P27694) | -0.189 | 0.007 | -0.049 | -0.052 | 0.06 | 0.106 | 0.079 | -0.02 | -0.046 | 0.006 |
